The source of these data is PubChem BioAssay AID602162 (NMMLSC, 2011).

Hit rate of the full screen: of about 360,000 compounds, about 690 (0.19%) were called active.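 How the source made its calls: active means fluorescence ratio to DMSO below 75%, the collection mean minus 3 SD; inconclusive means too few cells collected in the well; inactive means the rest.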 Shown is part of a subset that was picked to be rich in actives.

Chain of ATP-binding cassette sub-family B member 6 (Homo sapiens) (Q9NP58 whole entry, looked up): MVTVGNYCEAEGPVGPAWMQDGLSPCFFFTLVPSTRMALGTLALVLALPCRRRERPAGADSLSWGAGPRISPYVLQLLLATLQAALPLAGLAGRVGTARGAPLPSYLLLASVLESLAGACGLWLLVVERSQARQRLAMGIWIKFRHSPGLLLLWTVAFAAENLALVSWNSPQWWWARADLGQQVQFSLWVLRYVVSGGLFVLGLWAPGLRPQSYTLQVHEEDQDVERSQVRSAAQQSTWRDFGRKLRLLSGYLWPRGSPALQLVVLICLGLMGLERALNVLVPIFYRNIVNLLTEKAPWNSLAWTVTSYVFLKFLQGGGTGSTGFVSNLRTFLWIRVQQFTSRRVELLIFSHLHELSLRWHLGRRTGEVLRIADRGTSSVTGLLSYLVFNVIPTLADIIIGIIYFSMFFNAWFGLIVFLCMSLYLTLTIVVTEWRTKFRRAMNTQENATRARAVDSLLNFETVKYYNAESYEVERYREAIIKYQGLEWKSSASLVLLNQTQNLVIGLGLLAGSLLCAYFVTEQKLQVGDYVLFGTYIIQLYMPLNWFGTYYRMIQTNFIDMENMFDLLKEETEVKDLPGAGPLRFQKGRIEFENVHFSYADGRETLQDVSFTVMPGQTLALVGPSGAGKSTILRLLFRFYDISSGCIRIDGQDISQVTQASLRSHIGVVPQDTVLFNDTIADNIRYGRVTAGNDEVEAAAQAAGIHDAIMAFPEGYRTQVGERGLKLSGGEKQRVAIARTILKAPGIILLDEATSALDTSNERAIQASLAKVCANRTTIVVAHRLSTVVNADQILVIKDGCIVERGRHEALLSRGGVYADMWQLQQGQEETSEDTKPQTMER

The assay has as its target ATP-binding cassette sub-family B member 6 (Homo sapiens) (UniProt Q9NP58). Put plainly: ABCB6 transporter inhibitors, primary screen, K562-ABCB6 cells, flow cytometry, MLPCN library (AID 602162).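 Further: signal is porphyrin accumulated inside mitochondria; 100% equals median channel fluorescence of DMSO control wells; lower ratio means ABCB6 inhibition with less porphyrin fluorescence.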 As to conditions: K562-ABCB6 porphyrin accumulation, 1 h, at 10 µM, active compounds read low. Background: Flow cytometry measures light scatter and fluorescence of single cells or particles in a stream.
`COc1ccccc1N1CCN(C(=O)CCS(=O)(=O)c2ccc3c(c2)NC(=O)C(C)S3)CC1` (configuration not stated): the fluorescence ratio to DMSO is 102% (inactive).

As for `COc1cccc(N(CC(=O)N2CCc3ccccc3C2)S(C)(=O)=O)c1`, the fluorescence ratio to DMSO is 73% (active).

With `CCCCC(O)C1=C[N+](=O)CC=C1` (configuration not stated), the fluorescence ratio to DMSO was 92% (inactive).

On to `CCOC(=O)c1cc(-c2sc(NC(=O)c3ccccc3)nc2C)n(-c2ccc(Br)cc2)n1`, for which the fluorescence ratio to DMSO was 90% (inactive).

In the case of `CC1CCN(S(=O)(=O)c2nnc(NC(=O)COc3ccccc3F)s2)CC1`, the fluorescence ratio to DMSO was 100% (inactive).

For the compound `COCCCNc1ccn2nc(-c3ccc(CC(C)C)cc3)cc2n1`, the fluorescence ratio to DMSO was 100% (inactive).

On to `CCOc1ccc(OCC(=O)OC(C)C(=O)NC2CCCCC2C)cc1` (configuration not stated), for which the fluorescence ratio to DMSO was 99% (inactive).

Regarding `COc1ccccc1C(=O)Nn1cnnc1`, the fluorescence ratio to DMSO is 100% (inactive).

With `CN(C(=O)c1ccccc1)c1nccnc1C#N`, the fluorescence ratio to DMSO was 98% (inactive).

Consider `O=C(COc1ccccc1)Nc1cc2c3c(c1)CC(=O)N3CCC2`, for which the fluorescence ratio to DMSO is 102% (inactive).

For `COc1ccccc1C(=O)c1ccccc1C(=O)c1ccccc1`, the fluorescence ratio to DMSO is 102% (inactive).

For the compound `CCn1c(COc2ccccc2)nnc1SCC(=O)Nc1ccc2c(c1)OCCO2`, the fluorescence ratio to DMSO was 73% (active).

In the case of `Fc1cccc(Cc2noc(CN3CCN(c4cnccn4)CC3)n2)c1`, the fluorescence ratio to DMSO is 95% (inactive).

On to `CCC(=O)N1CCCC1(C)C(=O)Nc1ccc2c(c1)CCN2C(C)=O` (configuration not stated), for which the fluorescence ratio to DMSO is 72% (active).

Turning to `Cc1ccc(SCCC(=O)NCc2ccccn2)cc1`, the fluorescence ratio to DMSO is 98% (inactive).

For the compound `Cc1ccc2c(C)c(C(=O)N(C)Cc3ccncn3)oc2c1C`, the fluorescence ratio to DMSO was 96% (inactive).

`Nc1nc(SCc2cccc(Br)c2)n[nH]1`: the fluorescence ratio to DMSO is 98% (inactive).

As for `CCOC1=C2[C@H]([C@H]3C(=O)N(c4ccccc4)C(=O)[C@H]3C1)[C@@H](c1ccccc1)N(S(=O)(=O)c1ccc(C)cc1)[C@H]2c1ccccc1`, the fluorescence ratio to DMSO is 104% (inactive).

Regarding `COC(=O)c1ccc(CSc2ccc(S(=O)(=O)N3CCCCC3)cn2)cc1`, the fluorescence ratio to DMSO was 100% (inactive).

On to `CC1(C)O[C@H]2CC(=O)OCC23[C@H]2CC[C@@]4(C)[C@H](c5ccoc5)OC(=O)[C@H]5O[C@]54[C@]2(C)C(=O)C[C@@H]13` (some centres not stated), for which the fluorescence ratio to DMSO is 100% (inactive).

Take `Cc1ccc(CNC(=O)c2ccc(CS(=O)Cc3cccc(Cl)c3)o2)cc1` (configuration not stated): the fluorescence ratio to DMSO was 102% (inactive).

Consider `COc1cccc(N(CC(=O)NCCSc2ccccn2)S(C)(=O)=O)c1`, for which the fluorescence ratio to DMSO is 99% (inactive).

Take `Cn1c(=O)c2cc(NC(=O)NCCc3cccs3)ccc2n1Cc1cccc(C(F)(F)F)c1`: the fluorescence ratio to DMSO is 100% (inactive).

Consider `N#CCCN1CCN(S(=O)(=O)c2ccc(S(=O)(=O)NC3CCCCC3)cc2)CC1`, for which the fluorescence ratio to DMSO is 96% (inactive).

Consider `OCCC1CN(Cc2cnc(-c3ccccc3)s2)CCN1CCc1ccccc1` (configuration not stated), for which the fluorescence ratio to DMSO was 73% (active).

Turning to `O=C(Cc1cccs1)NCc1cccc(C(F)(F)F)c1`, the fluorescence ratio to DMSO is 68% (active).

For `Cc1nccn1-c1ccc(NC(=O)[C@H]2O[C@@H](n3ccc(=O)[nH]c3=O)[C@H](O)[C@@H]2O)cc1`, the fluorescence ratio to DMSO is 99% (inactive).
